Experimental data taken from the supplement of paper PMC10849652.
About 7,900 targets were measured; listed, in parts, are those with a hit and a random draw of the rest. About 0.6% of all pairs of compound and target were hits. A number with no mark means an inactive call.

Tests used:
Assay in all cases: log2 fold change, soluble protein after heating vs DMSO (PISA); higher = thermal stabilisation; K562 cells, 10 uM, 30 min; active = over 0.2 and 3.5 SD of the protein, either way, in both replicates (recomputed)
[1] = compound: C[C@@H](Oc1cc(-c2cnn(C3CCNCC3)c2)cnc1N)c1c(Cl)ccc(F)c1Cl [crizotinib]
In short: (§1)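 Quantification of soluble protein used TMTpro 16plex LC-MS/MS, with channel sums equalised. Samples were the supernatant after 21,000xg for 90 min of pooled aliquots from K562 cells (2×10^6 cells/mL) treated with 10 μM compound for 30 min, heated for 3 min over 48°C-58°C, and extracted in PBS with 0.5% NP-40 at 4°C. Values, from duplicates, describe thermal stability against control samples on a log2 fold-change scale.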

[2] = compound: C[C@@H]1COCCN1C2=NC(=NC(=C2)C3(CC3)S(=O)(=O)C)C4=C5C=CNC5=CC=C4
In short: as §1

[3] = compound: C[C@H](C1=CC=C(C=C1)C(=O)NC2=C3C=CNC3=NC=C2)N
In short: as §1

[4] = compound: Cc1cc(Nc2cc(N3CCN(C)CC3)nc(Sc3ccc(NC(=O)C4CC4)cc3)n2)n[nH]1 [tozasertib]
In short: as §1

[5] = compound: Cc1ccc(-n2nc(C(C)(C)C)cc2NC(=O)Nc2ccc(OCCN3CCOCC3)c3ccccc23)cc1 [doramapimod]
In short: as §1

[6] = compound: Cc1ccc(C(=O)N(CCCN)[C@@H](c2nc3cc(Cl)ccc3c(=O)n2Cc2ccccc2)C(C)C)cc1 [ispinesib]
In short: as §1

[7] = compound: Cc1ccc(NC(=O)c2ccc(CN3CC[C@H](N(C)C)C3)c(C(F)(F)F)c2)cc1Nc1nccc(-c2cncnc2)n1 [bafetinib]
In short: as §1

[8] = compound: Cc1cn(-c2cc(NC(=O)c3ccc(C)c(Nc4nccc(-c5cccnc5)n4)c3)cc(C(F)(F)F)c2)cn1 [nilotinib]
In short: as §1

[9] = compound: Cc1nc(Nc2n[nH]c3c2CN(C(=O)N[C@H](CN(C)C)c2ccccc2)C3(C)C)c2sccc2n1
In short: as §1

[10] = compound: Cc1ncc(-c2ccnc(Nc3ccc(S(C)(=O)=O)cc3)n2)n1C(C)C
In short: as §1

[11] = compound: Cn1cc(-c2ccc3c(c2)CCN3C(=O)Cc2cccc(C(F)(F)F)c2)c2c(N)ncnc21
In short: as §1

[12] = compound: Cn1cc(-c2ccc3nnc(C(F)(F)c4ccc5ncccc5c4)n3n2)cn1
In short: as §1

[13] = compound: FC(F)(F)c1ccc(/C=C/c2nc(COc3ccc(CCCCn4ccnn4)cc3)co2)cc1 [mubritinib]
In short: as §1

[14] = compound: C[C@H](Nc1ncnc2nc[nH]c12)c1cc2cccc(Cl)c2c(=O)n1-c1ccccc1 [duvelisib]
In short: as §1

[15] = compound: Cc1cc(SCc2sc(-c3ccc(C(F)(F)F)cc3)nc2C)ccc1OCC(=O)O
In short: as §1

[16] = compound: Cc1nc(Nc2ncc(C(=O)Nc3c(C)cccc3Cl)s2)cc(N2CCN(CCO)CC2)n1 [dasatinib]
In short: as §1

[17] = compound: Cn1cncc1[C@@](N)(c1ccc(Cl)cc1)c1ccc2c(c1)c(-c1cccc(Cl)c1)cc(=O)n2C [tipifarnib]
In short: as §1

[18] = compound: Cc1cc(Nc2cc(CN3CCOCC3)c3nc(C)c(Cc4ccc(Cl)cc4F)n3n2)n[nH]1 [gandotinib]
In short: as §1

[19] = compound: Cc1cccc(CC(=O)N2CCc3c2ccc(-c2cn(C)c4ncnc(N)c24)c3F)n1
In short: as §1

[20] = compound: CS(=O)(=O)c1ccc(-c2cnc(N)c(C(=O)Nc3ccccc3)n2)cc1
In short: as §1

Sequence of UniProt Q6UUV7 (Q6UUV7 whole entry, looked up): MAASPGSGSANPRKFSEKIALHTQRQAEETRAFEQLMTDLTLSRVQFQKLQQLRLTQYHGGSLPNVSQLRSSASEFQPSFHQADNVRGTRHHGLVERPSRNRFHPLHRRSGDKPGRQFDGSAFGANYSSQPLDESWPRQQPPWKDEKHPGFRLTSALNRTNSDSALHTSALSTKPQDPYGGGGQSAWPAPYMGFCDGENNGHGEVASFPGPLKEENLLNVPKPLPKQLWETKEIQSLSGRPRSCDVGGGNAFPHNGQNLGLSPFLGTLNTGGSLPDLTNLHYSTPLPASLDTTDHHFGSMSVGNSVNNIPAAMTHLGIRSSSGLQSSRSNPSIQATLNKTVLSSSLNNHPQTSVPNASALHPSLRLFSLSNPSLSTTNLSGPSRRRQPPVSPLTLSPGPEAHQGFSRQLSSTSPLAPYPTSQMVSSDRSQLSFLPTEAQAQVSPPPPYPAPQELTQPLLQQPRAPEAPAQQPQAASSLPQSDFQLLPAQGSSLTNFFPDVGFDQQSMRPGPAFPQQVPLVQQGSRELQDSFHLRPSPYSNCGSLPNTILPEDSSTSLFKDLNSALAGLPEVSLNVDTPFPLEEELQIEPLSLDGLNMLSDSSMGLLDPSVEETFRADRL
Sequence of UniProt Q13286 (Q13286 whole entry, looked up): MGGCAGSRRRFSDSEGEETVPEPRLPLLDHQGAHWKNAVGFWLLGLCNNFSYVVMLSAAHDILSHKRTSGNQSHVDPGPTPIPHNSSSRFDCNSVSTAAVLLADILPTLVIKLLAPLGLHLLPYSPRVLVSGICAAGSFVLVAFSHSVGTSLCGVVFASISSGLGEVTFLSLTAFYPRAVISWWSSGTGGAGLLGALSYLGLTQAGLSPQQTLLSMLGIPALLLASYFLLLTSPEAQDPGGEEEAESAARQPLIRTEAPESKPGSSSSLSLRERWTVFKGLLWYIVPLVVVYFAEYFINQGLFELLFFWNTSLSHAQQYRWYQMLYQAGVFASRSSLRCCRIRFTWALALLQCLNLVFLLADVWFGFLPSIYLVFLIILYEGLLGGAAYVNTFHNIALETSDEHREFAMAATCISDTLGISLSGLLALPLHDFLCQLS
Sequence of UniProt Q70SY1 (Q70SY1 whole entry, looked up): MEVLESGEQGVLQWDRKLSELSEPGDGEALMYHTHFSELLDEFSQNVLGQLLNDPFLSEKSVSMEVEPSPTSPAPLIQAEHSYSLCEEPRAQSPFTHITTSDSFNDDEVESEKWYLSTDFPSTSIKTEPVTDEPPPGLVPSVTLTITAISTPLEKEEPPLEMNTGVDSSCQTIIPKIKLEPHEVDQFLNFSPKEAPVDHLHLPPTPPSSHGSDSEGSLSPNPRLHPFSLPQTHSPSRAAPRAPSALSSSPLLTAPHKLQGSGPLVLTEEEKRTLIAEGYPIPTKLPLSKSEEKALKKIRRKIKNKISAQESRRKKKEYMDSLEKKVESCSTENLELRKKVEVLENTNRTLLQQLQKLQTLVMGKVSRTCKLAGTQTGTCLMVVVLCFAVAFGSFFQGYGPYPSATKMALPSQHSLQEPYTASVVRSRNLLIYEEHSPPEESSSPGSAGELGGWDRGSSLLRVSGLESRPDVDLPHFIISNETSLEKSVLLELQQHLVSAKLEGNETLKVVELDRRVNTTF
Sequence of UniProt Q9H257 (Q9H257 whole entry, looked up): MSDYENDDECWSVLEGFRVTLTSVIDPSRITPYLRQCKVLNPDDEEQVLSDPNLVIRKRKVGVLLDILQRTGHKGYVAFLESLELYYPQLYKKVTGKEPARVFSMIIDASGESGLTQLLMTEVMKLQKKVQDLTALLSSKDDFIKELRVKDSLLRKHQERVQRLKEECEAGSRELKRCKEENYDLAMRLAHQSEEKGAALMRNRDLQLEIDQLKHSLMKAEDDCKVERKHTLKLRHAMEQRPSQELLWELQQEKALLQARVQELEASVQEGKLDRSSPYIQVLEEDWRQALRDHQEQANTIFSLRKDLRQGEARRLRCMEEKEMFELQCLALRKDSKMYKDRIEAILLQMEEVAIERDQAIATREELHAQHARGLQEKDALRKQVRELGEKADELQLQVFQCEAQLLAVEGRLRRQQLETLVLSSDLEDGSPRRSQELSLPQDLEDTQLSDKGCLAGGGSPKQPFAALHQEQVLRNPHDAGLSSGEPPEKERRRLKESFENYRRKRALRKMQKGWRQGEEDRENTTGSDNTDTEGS
Sequence of UniProt Q14677 (Q14677 whole entry, looked up): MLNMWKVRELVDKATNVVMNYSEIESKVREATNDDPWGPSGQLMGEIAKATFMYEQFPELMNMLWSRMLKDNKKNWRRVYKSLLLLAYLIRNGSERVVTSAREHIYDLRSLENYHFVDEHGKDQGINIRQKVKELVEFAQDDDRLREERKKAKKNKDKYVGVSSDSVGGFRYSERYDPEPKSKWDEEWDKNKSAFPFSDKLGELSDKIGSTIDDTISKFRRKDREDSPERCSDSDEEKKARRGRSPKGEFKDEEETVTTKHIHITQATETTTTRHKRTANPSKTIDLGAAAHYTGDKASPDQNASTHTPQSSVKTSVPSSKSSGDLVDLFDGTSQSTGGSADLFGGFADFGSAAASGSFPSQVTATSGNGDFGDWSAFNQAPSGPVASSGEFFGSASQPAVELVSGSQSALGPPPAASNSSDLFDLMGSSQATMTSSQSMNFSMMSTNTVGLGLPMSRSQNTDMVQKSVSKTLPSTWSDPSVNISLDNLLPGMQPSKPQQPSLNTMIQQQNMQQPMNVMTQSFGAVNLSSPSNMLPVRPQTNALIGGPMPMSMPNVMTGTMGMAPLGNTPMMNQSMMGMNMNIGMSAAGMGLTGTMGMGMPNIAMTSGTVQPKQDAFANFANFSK
Sequence of UniProt Q92828 (Q92828 whole entry, looked up): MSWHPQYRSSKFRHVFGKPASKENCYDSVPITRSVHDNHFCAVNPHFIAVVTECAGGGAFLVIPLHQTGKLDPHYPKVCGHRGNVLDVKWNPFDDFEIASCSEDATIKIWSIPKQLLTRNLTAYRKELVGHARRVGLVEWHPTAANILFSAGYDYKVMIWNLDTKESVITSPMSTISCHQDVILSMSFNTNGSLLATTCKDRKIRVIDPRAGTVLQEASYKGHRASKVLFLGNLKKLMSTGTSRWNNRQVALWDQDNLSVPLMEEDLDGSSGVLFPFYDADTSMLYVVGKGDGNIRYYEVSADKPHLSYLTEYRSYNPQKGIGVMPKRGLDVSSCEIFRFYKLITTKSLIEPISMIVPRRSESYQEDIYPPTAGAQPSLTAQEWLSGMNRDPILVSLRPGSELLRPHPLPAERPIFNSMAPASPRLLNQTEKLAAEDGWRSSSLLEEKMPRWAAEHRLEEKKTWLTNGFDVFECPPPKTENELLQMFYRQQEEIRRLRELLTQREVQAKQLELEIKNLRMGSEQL
Sequence of UniProt P33552 (P33552 whole entry, looked up): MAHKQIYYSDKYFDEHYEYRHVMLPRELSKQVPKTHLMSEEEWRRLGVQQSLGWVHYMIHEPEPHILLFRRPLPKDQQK
Sequence of UniProt A8MTT3 (A8MTT3 whole entry, looked up): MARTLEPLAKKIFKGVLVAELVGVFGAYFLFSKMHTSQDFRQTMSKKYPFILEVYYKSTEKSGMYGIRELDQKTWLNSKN
Sequence of UniProt P51795 (P51795 whole entry, looked up): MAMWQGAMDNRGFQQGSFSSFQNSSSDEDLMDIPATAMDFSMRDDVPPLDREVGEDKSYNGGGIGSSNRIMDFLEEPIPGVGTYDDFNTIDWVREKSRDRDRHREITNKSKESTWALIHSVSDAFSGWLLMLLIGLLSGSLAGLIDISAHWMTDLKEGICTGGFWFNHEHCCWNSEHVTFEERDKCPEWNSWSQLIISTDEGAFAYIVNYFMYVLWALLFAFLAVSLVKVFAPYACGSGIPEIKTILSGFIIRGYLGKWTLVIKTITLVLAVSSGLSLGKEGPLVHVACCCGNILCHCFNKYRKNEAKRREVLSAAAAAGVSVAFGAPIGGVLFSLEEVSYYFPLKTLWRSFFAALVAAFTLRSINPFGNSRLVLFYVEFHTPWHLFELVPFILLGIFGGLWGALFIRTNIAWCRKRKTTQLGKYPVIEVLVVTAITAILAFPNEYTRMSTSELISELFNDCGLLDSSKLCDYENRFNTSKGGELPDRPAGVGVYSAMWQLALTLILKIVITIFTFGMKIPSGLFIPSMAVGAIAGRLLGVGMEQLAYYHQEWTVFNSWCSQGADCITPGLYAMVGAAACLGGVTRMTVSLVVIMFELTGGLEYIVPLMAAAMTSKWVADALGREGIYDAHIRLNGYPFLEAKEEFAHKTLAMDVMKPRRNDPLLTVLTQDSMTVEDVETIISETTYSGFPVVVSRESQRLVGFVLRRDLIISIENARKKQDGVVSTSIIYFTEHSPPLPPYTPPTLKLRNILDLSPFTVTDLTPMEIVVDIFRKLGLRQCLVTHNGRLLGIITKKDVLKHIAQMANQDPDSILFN
Sequence of UniProt P51911 (P51911 whole entry, looked up): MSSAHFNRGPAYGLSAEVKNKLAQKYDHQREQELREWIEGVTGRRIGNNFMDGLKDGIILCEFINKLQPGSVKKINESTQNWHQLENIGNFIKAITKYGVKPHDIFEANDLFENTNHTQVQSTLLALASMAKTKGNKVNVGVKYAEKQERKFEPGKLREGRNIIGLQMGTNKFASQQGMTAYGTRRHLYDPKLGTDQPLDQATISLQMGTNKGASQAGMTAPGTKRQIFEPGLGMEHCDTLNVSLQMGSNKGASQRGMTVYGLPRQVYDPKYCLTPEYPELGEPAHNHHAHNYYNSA
Sequence of UniProt O95273 (O95273 whole entry, looked up): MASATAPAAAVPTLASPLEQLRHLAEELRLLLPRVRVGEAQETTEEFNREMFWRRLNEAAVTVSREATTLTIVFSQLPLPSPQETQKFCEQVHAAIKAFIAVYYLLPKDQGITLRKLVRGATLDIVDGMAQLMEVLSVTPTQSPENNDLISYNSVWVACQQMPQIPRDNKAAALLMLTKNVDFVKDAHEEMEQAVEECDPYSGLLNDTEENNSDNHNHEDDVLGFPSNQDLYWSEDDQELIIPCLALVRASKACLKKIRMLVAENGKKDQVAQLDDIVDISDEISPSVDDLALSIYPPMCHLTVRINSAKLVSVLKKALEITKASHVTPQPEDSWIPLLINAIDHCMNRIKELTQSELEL

| Target | log2 fold change [1] | log2 fold change [2] | log2 fold change [3] | log2 fold change [4] | log2 fold change [5] | log2 fold change [6] | log2 fold change [7] | log2 fold change [8] | log2 fold change [9] | log2 fold change [10] | log2 fold change [11] | log2 fold change [12] | log2 fold change [13] | log2 fold change [14] | log2 fold change [15] | log2 fold change [16] | log2 fold change [17] | log2 fold change [18] | log2 fold change [19] | log2 fold change [20] |
| --- | --- | --- | --- | --- | --- | --- | --- | --- | --- | --- | --- | --- | --- | --- | --- | --- | --- | --- | --- | --- |
| CREB3L2 (UniProt Q70SY1) | 0.098 | -0.076 | -0.26 | -0.132 | 0.128 | -0.342 | 0.01 | 0.091 | -0.009 | -0.119 | 0.039 | -0.024 | 0.13 | – | – | – | – | – | – | – |
| CA1 (UniProt E5RIF9) | – | -0.134 | – | -0.153 | – | – | -0.042 | – | – | – | – | – | – | 0.055 | -0.613 | -0.098 | – | – | – | – |
| CLN3 (UniProt Q13286) | -0.327 | 0.066 | 0.071 | -0.006 | -0.047 | -0.307 | -0.099 | -0.016 | 0.002 | -0.02 | -0.049 | 0.028 | 0.09 | 0.096 | -0.085 | 0.064 | 0.1 | – | – | – |
| CKS2 (UniProt P33552) | – | – | – | -0.094 | – | – | -0.021 | -0.008 | -0.188 | -0.222 | – | – | 0.325 | 0.01 | -0.038 | 0.096 | -0.047 | -0.272 | 0.048 | – |
| CLCN5 isoform 2 (UniProt P51795) | -0.321 | – | -0.123 | 0.122 | -0.03 | -0.419 (active) | – | -0.176 | 0.014 | -0.063 | 0.041 | -0.061 | – | 0.188 | -0.049 | -0.177 | – | -0.083 | 0.048 | – |
| CEBPZOS (UniProt A8MTT3) | 0.26 (active) | – | – | -0.031 | 0.066 | 0.016 | 0.066 | 0.039 | 0.021 | -0.027 | – | 0.033 | 0.121 | 0.055 | -0.013 | 0.009 | -0.044 | -0.189 | 0.014 | – |
| CORO2A (UniProt Q92828) | – | – | 0.101 | -0.028 | – | -0.046 | 0.021 | -0.047 | -0.052 | -0.049 | -0.017 | -0.255 | 0.048 | 0.061 | 0.023 | -0.066 | -0.005 | 0.061 | 0.015 | -0.085 |
| CFAP47 (UniProt Q6ZTR5) | – | 0.099 | – | – | – | – | 0.034 | – | – | – | – | – | – | -0.027 | -0.302 | -0.117 | 0.047 | – | – | – |
| CCNL1 (UniProt Q9UK58) | – | – | – | – | – | – | – | – | – | – | – | – | 0.122 | – | – | – | – | – | – | – |
| CARD9 (UniProt Q9H257) | -0.023 | – | – | – | 0.135 | -0.398 | – | – | – | – | – | 0.085 | – | – | – | – | – | – | – | – |
| CLINT1 (UniProt Q14677) | 0.166 | – | 0.005 | 0.074 | 0.154 | – | -0.053 | 0.065 | -0.048 | -0.151 | 0.047 | – | -0.007 | -0.08 | -0.155 | 0.142 | – | – | – | – |
| CLASP2 (UniProt O75122) | -0.21 | – | 0.155 | – | 0.132 | -0.007 | -0.098 | 0.014 | -0.278 | -0.231 | -0.155 | -0.344 | 0.027 | – | – | – | 0.045 | – | – | – |
| CCNDBP1 (UniProt O95273) | – | – | 0.06 | 0.1 | – | -0.029 | 0.059 | -0.19 | 0.028 | 0.21 | -0.055 | -0.197 | -0.045 | 0.016 | 0.043 | 0.023 | – | -0.066 | -0.017 | 0.016 |
| CNN1 (UniProt P51911) | – | 0.045 | -0.121 | -0.151 | – | – | – | 0.008 | 0 | 0.031 | 0.04 | – | 0.009 | – | – | – | 0.049 | -0.673 (active) | 0.22 | -0.052 |
| CRTC3 (UniProt Q6UUV7) | – | 0.177 | 0.071 | -0.121 | – | 0.129 | -0.018 | – | – | – | -0.002 | -0.019 | -0.168 | – | – | – | -0.302 | – | – | -0.004 |
